Source: PubChem BioAssay (EPA / NIEHS)
Results filed as inconclusive are left out. Activity calls are given as the source filed them. The calls were made as follows, unless noted: active = hit-call score of the fitted dose curve at least 0.9, where 1 is the maximum; inactive = score below 0.9.

Legend:
[1] = molecular target: Oxysterols receptor LXR-alpha (Homo sapiens) (UniProt Q13133); test: ATG_LXRa_TRANS: Attagene TRANS-FACTORIAL HepG2 Assay for human Liver X Receptor alpha (LXRa) (AID 2282980; active = hit-call score of the fitted dose curve at least 0.9, where 1 is the maximum); conditions: HepG2 Attagene TRANS reporter, LXRa transactivation
Chain of Oxysterols receptor LXR-alpha (Homo sapiens) (Q13133 whole entry, looked up, the tested form may be a part): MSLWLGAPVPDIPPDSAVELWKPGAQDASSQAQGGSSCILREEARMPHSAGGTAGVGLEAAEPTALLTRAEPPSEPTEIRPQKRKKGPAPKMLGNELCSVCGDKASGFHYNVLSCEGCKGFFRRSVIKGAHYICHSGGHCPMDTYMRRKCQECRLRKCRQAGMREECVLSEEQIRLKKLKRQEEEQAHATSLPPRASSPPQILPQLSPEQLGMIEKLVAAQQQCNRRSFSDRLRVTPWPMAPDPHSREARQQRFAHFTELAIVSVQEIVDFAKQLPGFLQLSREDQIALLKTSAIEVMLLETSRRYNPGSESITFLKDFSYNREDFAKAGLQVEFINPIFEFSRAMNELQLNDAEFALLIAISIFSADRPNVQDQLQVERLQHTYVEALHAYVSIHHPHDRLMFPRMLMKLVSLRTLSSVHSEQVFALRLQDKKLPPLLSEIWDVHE
In short: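 Transfect HepG2 with GAL4-UAS multiplex reporter constructs (TRANS format, chimeric receptor-GAL4); treat 24 h; extract RNA, reverse-transcribe, PCR-amplify, FAM-label, HpaI-digest; resolve fragments by capillary electrophoresis. Upward response vs DMSO.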

[2] = molecular target: Oxysterols receptor LXR-beta (Homo sapiens) (UniProt P55055); test: ATG_LXRb_TRANS: Attagene TRANS-FACTORIAL HepG2 Assay for human Liver X Receptor beta (LXRb) (AID 2282981; active = hit-call score of the fitted dose curve at least 0.9, where 1 is the maximum); conditions: HepG2 Attagene TRANS GAL4-LXRb reporter, mRNA
Chain of Oxysterols receptor LXR-beta (Homo sapiens) (P55055 whole entry, looked up, the tested form may be a part): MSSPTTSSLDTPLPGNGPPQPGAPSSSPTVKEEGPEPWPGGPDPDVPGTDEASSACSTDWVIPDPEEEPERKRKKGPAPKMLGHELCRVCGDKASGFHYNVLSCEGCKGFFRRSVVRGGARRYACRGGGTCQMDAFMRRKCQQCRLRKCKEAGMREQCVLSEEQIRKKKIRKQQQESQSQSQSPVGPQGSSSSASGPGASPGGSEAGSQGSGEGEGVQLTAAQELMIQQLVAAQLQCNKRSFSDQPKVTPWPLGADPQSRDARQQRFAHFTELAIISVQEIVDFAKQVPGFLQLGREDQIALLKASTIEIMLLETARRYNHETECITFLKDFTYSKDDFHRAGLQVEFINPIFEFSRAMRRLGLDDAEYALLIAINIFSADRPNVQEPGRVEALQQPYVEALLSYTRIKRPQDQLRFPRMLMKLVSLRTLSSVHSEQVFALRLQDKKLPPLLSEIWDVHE
In short: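 Cells: HepG2, transiently transfected with GAL4-UAS reporter units plus LXRb-Gal4 fusion. Treatment: 24 h. Detection: reporter mRNA by RT-PCR, 6-FAM labelling, HpaI digestion, capillary electrophoresis.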

[3] = molecular target: Hepatocyte nuclear factor 4-alpha (Homo sapiens) (UniProt P41235); test: ATG_HNF4a_TRANS: Attagene TRANS-FACTORIAL HepG2 Assay for human Hepatocyte Nuclear Factor 4 alpha (HNF4a) (AID 2282982; active = hit-call score of the fitted dose curve at least 0.9, where 1 is the maximum); conditions: HepG2 HNF4a transactivation reporter, mRNA readout
Chain of Hepatocyte nuclear factor 4-alpha (Homo sapiens) (P41235 whole entry, looked up): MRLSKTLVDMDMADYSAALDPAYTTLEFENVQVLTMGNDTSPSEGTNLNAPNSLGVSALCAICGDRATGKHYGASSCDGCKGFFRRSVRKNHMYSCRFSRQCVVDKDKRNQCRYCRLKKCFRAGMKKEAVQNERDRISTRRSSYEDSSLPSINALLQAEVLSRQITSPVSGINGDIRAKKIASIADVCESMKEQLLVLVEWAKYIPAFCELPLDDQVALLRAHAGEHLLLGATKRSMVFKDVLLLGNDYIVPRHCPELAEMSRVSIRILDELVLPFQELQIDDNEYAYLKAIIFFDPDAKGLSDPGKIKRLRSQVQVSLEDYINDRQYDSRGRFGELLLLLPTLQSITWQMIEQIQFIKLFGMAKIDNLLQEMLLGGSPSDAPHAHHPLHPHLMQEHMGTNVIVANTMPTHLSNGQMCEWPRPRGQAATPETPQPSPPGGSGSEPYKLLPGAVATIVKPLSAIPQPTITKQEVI
In short: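 Transfected HepG2 reporter cells are dosed for 24 h; reporter RNA is reverse-transcribed, amplified, fluorescently labelled and HpaI-digested before CE sizing. Positive-direction fit against DMSO.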

[4] = ATG_M_06_TRANS: Attagene TRANS-FACTORIAL HepG2 Assay for M06 Transcription Factor (Internal Marker) (AID 2282983; active = hit-call score of the fitted dose curve at least 0.9, where 1 is the maximum); conditions: HepG2 Attagene TRANS M06 internal marker reporter
In short: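 Transfect HepG2 with MRTUs → dose compounds 24 h → isolate RNA, oligo(dT) RT → PCR with reporter primers → 6-FAM primer extension → HpaI digest → CE fragment analysis. Positive direction vs DMSO.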

[5] = ATG_M_32_TRANS: Attagene TRANS-FACTORIAL HepG2 Assay for M32 Transcription Factor (Internal Marker) (AID 2282984; active = hit-call score of the fitted dose curve at least 0.9, where 1 is the maximum;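 also: transcript level of a background control reporter unit measured by RT-PCR and capillary electrophoresis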); conditions: HepG2 Attagene TRANS M32 internal marker reporter
In short: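 Using transiently transfected HepG2 cells exposed to test chemicals for 24 h, reporter transcripts are converted to labelled cDNA fragments and quantified by capillary electrophoresis. DMSO defines the activity baseline.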

[6] = molecular target: Nuclear receptor subfamily 4 group A member 2 (Homo sapiens) (UniProt P43354); test: ATG_NURR1_TRANS: Attagene TRANS-FACTORIAL HepG2 Assay for human Nuclear Receptor Related Protein 1 (NURR1) (AID 2282985; active = hit-call score of the fitted dose curve at least 0.9, where 1 is the maximum); conditions: HepG2 Attagene TRANS reporter, mRNA readout
Chain of Nuclear receptor subfamily 4 group A member 2 (Homo sapiens) (P43354 whole entry, looked up): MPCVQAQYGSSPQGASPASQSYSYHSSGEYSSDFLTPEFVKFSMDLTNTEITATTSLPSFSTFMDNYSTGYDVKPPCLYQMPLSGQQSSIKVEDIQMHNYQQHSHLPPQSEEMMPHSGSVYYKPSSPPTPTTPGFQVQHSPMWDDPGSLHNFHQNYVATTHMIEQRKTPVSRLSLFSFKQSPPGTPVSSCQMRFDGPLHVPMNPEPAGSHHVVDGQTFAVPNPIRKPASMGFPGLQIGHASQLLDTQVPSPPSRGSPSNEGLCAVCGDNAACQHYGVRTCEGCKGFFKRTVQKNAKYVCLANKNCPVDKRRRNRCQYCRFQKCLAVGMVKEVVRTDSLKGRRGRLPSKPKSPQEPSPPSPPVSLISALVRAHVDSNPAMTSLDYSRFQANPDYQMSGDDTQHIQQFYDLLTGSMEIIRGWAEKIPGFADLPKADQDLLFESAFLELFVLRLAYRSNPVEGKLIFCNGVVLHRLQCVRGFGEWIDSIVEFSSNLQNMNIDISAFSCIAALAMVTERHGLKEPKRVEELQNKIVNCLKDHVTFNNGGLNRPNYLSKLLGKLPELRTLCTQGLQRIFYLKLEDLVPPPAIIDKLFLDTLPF
In short: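 Cells: HepG2, transiently transfected. Exposure: 24 h. Detection: fluorescence of labelled RT-PCR products separated by capillary electrophoresis; upward fit versus DMSO.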

[7] = molecular target: Transcriptional activator Myb (Homo sapiens) (UniProt P10242); test: ATG_Myb_CIS: Attagene CIS-FACTORIAL HepG2 Assay for human Myeloblastosis (Myb) Proto-Oncogene Transcription Factor (AID 2282986); conditions: HepG2 Attagene CIS-FACTORIAL Myb reporter transcription; actives raise or lower the signal
Chain of Transcriptional activator Myb (Homo sapiens) (P10242 whole entry, looked up): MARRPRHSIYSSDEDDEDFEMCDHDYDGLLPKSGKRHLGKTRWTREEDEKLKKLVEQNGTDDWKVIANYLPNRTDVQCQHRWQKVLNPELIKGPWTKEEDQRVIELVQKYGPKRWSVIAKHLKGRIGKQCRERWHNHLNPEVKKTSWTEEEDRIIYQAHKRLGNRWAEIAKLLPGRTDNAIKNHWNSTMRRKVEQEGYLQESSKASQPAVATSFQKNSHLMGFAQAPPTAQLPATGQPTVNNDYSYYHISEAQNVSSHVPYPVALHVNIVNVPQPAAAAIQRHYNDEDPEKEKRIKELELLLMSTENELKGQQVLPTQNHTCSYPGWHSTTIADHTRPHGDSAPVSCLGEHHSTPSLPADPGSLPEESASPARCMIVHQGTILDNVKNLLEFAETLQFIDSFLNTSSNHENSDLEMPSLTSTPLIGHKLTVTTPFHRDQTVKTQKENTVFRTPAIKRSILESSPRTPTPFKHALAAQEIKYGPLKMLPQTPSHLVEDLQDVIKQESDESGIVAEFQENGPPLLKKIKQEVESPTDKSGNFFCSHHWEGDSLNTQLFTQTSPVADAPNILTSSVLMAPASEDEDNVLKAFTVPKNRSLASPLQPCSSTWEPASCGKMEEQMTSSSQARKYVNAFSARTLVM
In short: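 Reporter mRNA is quantified by RT-PCR and capillary electrophoresis 24 h after dosing HepG2 cells transfected with cis-regulated reporter units, which track endogenous transcription factor activity. Gain and loss of signal are fitted versus DMSO baseline.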

[8] = molecular target: Nuclear respiratory factor 1 (Homo sapiens) (UniProt Q16656); test: ATG_NRF1_CIS: Attagene CIS-FACTORIAL HepG2 Assay for human Nuclear Respiratory Factor 1 (NRF1) Orphan Gene (AID 2282987); conditions: HepG2 NRF1 cis-element reporter, Attagene multiplex; actives raise or lower the signal
Chain of Nuclear respiratory factor 1 (Homo sapiens) (Q16656 whole entry, looked up): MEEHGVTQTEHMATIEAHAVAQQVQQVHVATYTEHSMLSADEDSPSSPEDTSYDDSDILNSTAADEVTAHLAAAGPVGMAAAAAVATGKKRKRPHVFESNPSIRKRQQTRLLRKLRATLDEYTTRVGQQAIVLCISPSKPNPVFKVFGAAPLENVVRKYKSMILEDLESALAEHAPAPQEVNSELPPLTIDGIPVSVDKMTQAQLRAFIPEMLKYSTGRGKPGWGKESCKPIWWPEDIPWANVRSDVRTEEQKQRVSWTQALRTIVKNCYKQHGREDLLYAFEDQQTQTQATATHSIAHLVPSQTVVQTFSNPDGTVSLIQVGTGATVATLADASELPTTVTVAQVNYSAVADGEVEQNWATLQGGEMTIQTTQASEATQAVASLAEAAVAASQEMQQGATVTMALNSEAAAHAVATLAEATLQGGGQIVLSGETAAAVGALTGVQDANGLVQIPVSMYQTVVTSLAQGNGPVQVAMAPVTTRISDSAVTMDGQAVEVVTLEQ
In short: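 Endogenous NRF1-driven reporter transcription in transfected HepG2 cells after 24 h treatment. Readout: RT-PCR products, 6-FAM labelled and resolved by capillary electrophoresis; changes fitted both directions relative to DMSO.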

[9] = ATG_NFI_CIS: Attagene CIS-FACTORIAL HepG2 Assay for human Nuclear Factor I (NFI) (AID 2282989); conditions: HepG2 cis-regulatory reporter, NFI response element transcription; actives raise or lower the signal
In short: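 HepG2, transient MRTU, 24 h exposure; RNA→cDNA→PCR→FAM label→HpaI→CE fluorescence. Bidirectional fit, DMSO = baseline.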

[10] = molecular target: Myc proto-oncogene protein (Homo sapiens) (UniProt P01106); test: ATG_Myc_CIS: Attagene CIS-FACTORIAL HepG2 Assay for human Myelocytomatosis (Myc) Proto-Oncogene Transcription Factor (AID 2282990); conditions: HepG2, Attagene cis-reporter transcription factor activity; actives raise or lower the signal
Chain of Myc proto-oncogene protein (Homo sapiens) (P01106 whole entry, looked up): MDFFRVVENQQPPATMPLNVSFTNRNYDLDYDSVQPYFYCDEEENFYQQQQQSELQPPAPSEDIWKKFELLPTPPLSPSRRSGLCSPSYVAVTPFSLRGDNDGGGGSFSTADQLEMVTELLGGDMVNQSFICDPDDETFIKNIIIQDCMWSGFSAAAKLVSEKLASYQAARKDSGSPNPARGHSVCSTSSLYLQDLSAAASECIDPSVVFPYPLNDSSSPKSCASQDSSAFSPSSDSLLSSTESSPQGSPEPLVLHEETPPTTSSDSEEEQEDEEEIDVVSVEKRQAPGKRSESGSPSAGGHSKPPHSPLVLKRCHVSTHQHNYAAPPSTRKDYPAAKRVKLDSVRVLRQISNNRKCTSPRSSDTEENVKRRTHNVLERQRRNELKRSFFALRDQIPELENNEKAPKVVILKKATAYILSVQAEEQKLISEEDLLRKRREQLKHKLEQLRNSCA
In short: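 HepG2, transient MRTU transfection (cis promoters, endogenous TFs); 24 h dosing; TriZol RNA → oligo(dT) RT → PCR → 6-FAM primer extension → HpaI cut → CE. Bidirectional fit vs DMSO.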

[11] = ATG_NRF2_ARE_CIS: Attagene CIS-FACTORIAL HepG2 Assay for human Nuclear Factor Erythroid 2 Related Factor 2 (NFR2) response to Antioxidant Response Elements (ARE) (AID 2282992); conditions: HepG2 Attagene ARE/NRF2 reporter, transcription factor activity; actives raise or lower the signal;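 as to AC50: reporter mRNA level measured by RT-PCR and capillary electrophoresis fluorescence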
In short: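 Transient MRTU transfection of HepG2; 24 h compound exposure; TriZol RNA, RT with oligo(dT), PCR, 6-FAM primer extension, HpaI cut, CE. Bidirectional fit vs DMSO.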

[12] = ATG_Oct_MLP_CIS: Attagene CIS-FACTORIAL HepG2 Assay for human Octamer-Binding Transcription Factor (Oct) (AID 2282993); conditions: HepG2 Attagene cis-factorial Oct reporter, mRNA; actives raise or lower the signal
In short: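 Multiplexed cis-reporter assay in human liver HepG2 cells, 24 h incubation. Reporter RNA amplified and labelled, then resolved by capillary electrophoresis; DMSO serves as negative control and baseline.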

[13] = molecular target: Cellular tumor antigen p53 (Homo sapiens) (UniProt P04637); test: ATG_p53_CIS: Attagene CIS-FACTORIAL HepG2 Assay for human p53 Transcription Factor (AID 2282994); conditions: HepG2 p53 cis-element reporter, Attagene mRNA; actives raise or lower the signal
Chain of Cellular tumor antigen p53 (Homo sapiens) (P04637 whole entry, looked up): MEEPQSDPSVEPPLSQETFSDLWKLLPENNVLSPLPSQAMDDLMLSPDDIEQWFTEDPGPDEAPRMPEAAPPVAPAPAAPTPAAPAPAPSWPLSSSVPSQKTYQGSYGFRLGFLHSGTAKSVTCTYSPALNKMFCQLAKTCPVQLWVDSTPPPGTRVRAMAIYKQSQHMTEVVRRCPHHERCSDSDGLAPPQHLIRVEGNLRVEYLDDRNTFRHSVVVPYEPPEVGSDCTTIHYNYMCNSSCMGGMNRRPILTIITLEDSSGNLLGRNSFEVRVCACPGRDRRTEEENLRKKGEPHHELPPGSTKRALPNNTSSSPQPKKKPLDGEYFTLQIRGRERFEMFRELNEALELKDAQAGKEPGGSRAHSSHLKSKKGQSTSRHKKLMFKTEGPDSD
In short: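 HepG2, transient MRTU transfection (cis promoter elements, endogenous TFs); 24 h dosing; RNA isolation, RT-PCR, 6-FAM primer extension, HpaI digest, CE fluorescence; bidirectional fit vs DMSO.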

[14] = BSK_3C_uPAR: BioMAP Diversity Plus: 3C Assay for Urokinase-type plasminogen activator receptor (uPAR) Biomarker Activity (AID 2282998); conditions: BioMAP 3C HUVEC, uPAR biomarker ELISA; actives raise or lower the signal
In short: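 Dose primary human umbilical vein endothelial cells, incubate 24 h, measure cell-surface uPAR by ELISA, then fit the signal in both directions against the DMSO negative control.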

[15] = BSK_3C_VCAM1: BioMAP Diversity Plus: 3C Assay for Vascular cell adhesion molecule 1 (VCAM1) Biomarker Activity (AID 2282999); conditions: BioMAP 3C HUVEC, VCAM1 ELISA, cytokine-stimulated; actives raise or lower the signal
In short: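 Endothelial cells from human umbilical vein are treated with test chemical. At 24 h, VCAM-1 is measured by ELISA, and responses in either direction are fitted relative to DMSO.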

[16] = BSK_4H_Eotaxin3: BioMAP Diversity Plus: 4H Assay for Eotaxin 3 Biomarker Activity (AID 2283000); conditions: primary human endothelial cells (HUVEC); actives raise or lower the signal
In short: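 Chemicals were added to human umbilical vein endothelium cultures, and Eotaxin-3 was quantified by ELISA at 24 h. Values were derived by bidirectional fitting with DMSO serving as negative control and activity baseline.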

[17] = molecular target: human Peroxisome Proliferator-activated Receptor alpha (PPARa), PPARA (gene 5465) (UniProt Q07869); test: ATG_PPARa_TRANS: Attagene TRANS-FACTORIAL HepG2 Assay for human Peroxisome Proliferator-activated Receptor alpha (PPARa) (AID 2283001; active = hit-call score of the fitted dose curve at least 0.9, where 1 is the maximum;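 as to AC50: potency for gain of reporter signal over DMSO so agonist or activator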)
Chain of human Peroxisome Proliferator-activated Receptor alpha (PPARa), PPARA (gene 5465) (Q07869 whole entry, looked up, the tested form may be a part): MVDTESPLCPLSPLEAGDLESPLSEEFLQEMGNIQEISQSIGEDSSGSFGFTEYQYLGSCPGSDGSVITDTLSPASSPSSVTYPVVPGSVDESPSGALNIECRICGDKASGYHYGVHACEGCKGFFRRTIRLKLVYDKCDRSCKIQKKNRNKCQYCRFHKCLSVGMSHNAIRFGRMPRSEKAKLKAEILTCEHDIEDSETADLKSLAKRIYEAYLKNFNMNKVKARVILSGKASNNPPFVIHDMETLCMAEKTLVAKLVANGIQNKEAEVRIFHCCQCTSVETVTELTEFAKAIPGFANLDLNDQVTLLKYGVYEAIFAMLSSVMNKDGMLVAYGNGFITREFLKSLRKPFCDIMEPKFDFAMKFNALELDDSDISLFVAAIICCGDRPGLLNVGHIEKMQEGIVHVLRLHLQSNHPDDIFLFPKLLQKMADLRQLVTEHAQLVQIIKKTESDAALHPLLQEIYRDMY
In short: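 Reporter transcripts from GAL4-UAS units in transfected HepG2 were quantified 24 h after dosing. Detection used reverse transcription, PCR, fluorescent primer extension and capillary electrophoresis, with DMSO as baseline.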

[18] = ATG_NF_kB_CIS: Attagene CIS-FACTORIAL HepG2 Assay for human Nuclear Factor Kappa B (NF-kB) (AID 2282991); conditions: HepG2 Attagene cis-factorial NF-kB reporter mRNA; actives raise or lower the signal
In short: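 Readout is reporter transcript level, gain or loss versus DMSO, measured 24 h post-dose via RT-PCR, fluorescent labelling and capillary electrophoresis. Human HepG2 liver cells carried transiently transfected CIS reporter constructs reflecting endogenous factors.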

[19] = BSK_3C_TissueFactor: BioMAP Diversity Plus: 3C Assay for Tissue Factor Biomarker Activity (AID 2282997); conditions: BioMAP 3C HUVEC, tissue factor biomarker readout; actives raise or lower the signal
In short: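 ELISA read-out of Tissue Factor levels on human umbilical vein endothelium collected 24 h after chemical dosing. Gain or loss of signal was fitted relative to DMSO.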

Measured: AC50

CC(C)(C)c1ccc(CSc2cnn(C(C)(C)C)c(=O)c2Cl)cc1
active: [8] 19.1 µM | [11] 0.0912 µM | [12] 0.024 µM | [14] 8.48 µM | [16] 0.782 µM
not listed: [18] | [19]
inactive: all other assays above

Fc1ccc(Oc2ccnc3cc(Cl)cc(Cl)c23)cc1
active: [11] 3.83 µM | [14] 31.2 µM | [15] 31.4 µM | [16] 28.8 µM
not listed: [4] | [18] | [19]
inactive: all other assays above

COc1nc(C)nc(NC(=O)NS(=O)(=O)c2ccccc2Cl)n1
not listed: [1] | [6] | [18] | [19]
inactive: all other assays above

CCNc1nc(Cl)nc(NCC)n1
not listed: [3] | [6] | [18] | [19]
inactive: all other assays above

O=C(Nc1ccccc1)Nc1ccnc(Cl)c1
active: [6] 50 µM | [18] 30.1 µM | [11] 13.7 µM | [12] 33.5 µM
not listed: [4] | [19]
inactive: all other assays above

COP(=S)(OC)Oc1nc(Cl)c(Cl)cc1Cl
active: [11] 26.2 µM
not listed: [1] | [3] | [5] | [17] | [18]
inactive: all other assays above

N#Cc1cc(Br)c(O)c(Br)c1
active: [9] 10.8 µM | [11] 26.7 µM | [12] 40.1 µM | [14] 32.5 µM | [17] 15.9 µM
not listed: [4] | [5] | [6]
inactive: all other assays above
